Test results published in the supplement of paper PMC8975748.
Where a name gives a salt, the structure may show the parent alone. ± gives the standard deviation of the averaged measurements.

What was measured:
[1] = test system: Saccharomyces cerevisiae BY4741 SeMeCo community; assay: z-score of prototroph abundance vs DMSO median; higher = larger share of this subpopulation than in DMSO controls; settings: 10 µM; 24 h; SM minimal medium; subpopulation (auxotrophy): Prototroph
Method in brief: (§1)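 Subpopulation abundance was reported as a z-score against the median of vehicle wells. The Saccharomyces cerevisiae BY4741 community, carrying four plasmids that each restored one auxotrophy and encoded a distinct fluorescent protein, was grown 24 h in minimal SM medium in 384-well plates holding library drugs at 10 µM final. Cells were paraformaldehyde-fixed and imaged by automated confocal microscopy, with single-auxotroph fluorescent strains used for thresholds and autofluorescence correction.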

[2] = test system: Saccharomyces cerevisiae BY4741 SeMeCo community; assay: z-score of subpopulation abundance vs DMSO median, subpopulation auxotrophic for M; higher = larger share of this subpopulation than in DMSO controls; settings: 10 µM; 24 h; SM minimal medium; subpopulation (auxotrophy): M
Method in brief: as §1

[3] = test system: Saccharomyces cerevisiae BY4741 SeMeCo community; assay: z-score of subpopulation abundance vs DMSO median, subpopulation auxotrophic for L; higher = larger share of this subpopulation than in DMSO controls; settings: 10 µM; 24 h; SM minimal medium; subpopulation (auxotrophy): L
Method in brief: as §1

[4] = test system: Saccharomyces cerevisiae BY4741 SeMeCo community; assay: z-score of subpopulation abundance vs DMSO median, subpopulation auxotrophic for U; higher = larger share of this subpopulation than in DMSO controls; settings: 10 µM; 24 h; SM minimal medium; subpopulation (auxotrophy): U
Method in brief: as §1

[5] = test system: Saccharomyces cerevisiae BY4741 SeMeCo community; assay: z-score of subpopulation abundance vs DMSO median, subpopulation auxotrophic for H; higher = larger share of this subpopulation than in DMSO controls; settings: 10 µM; 24 h; SM minimal medium; subpopulation (auxotrophy): H
Method in brief: as §1

[6] = test system: Saccharomyces cerevisiae BY4741 SeMeCo community; assay: z-score of subpopulation abundance vs DMSO median, subpopulation auxotrophic for LU; higher = larger share of this subpopulation than in DMSO controls; settings: 10 µM; 24 h; SM minimal medium; subpopulation (auxotrophy): LU
Method in brief: as §1

[7] = test system: Saccharomyces cerevisiae BY4741 SeMeCo community; assay: z-score of subpopulation abundance vs DMSO median, subpopulation auxotrophic for LM; higher = larger share of this subpopulation than in DMSO controls; settings: 10 µM; 24 h; SM minimal medium; subpopulation (auxotrophy): LM
Method in brief: as §1

[8] = test system: Saccharomyces cerevisiae BY4741 SeMeCo community; assay: z-score of subpopulation abundance vs DMSO median, subpopulation auxotrophic for HM; higher = larger share of this subpopulation than in DMSO controls; settings: 10 µM; 24 h; SM minimal medium; subpopulation (auxotrophy): HM
Method in brief: as §1

[9] = test system: Saccharomyces cerevisiae BY4741 SeMeCo community; assay: z-score of subpopulation abundance vs DMSO median, subpopulation auxotrophic for HLU; higher = larger share of this subpopulation than in DMSO controls; settings: 10 µM; 24 h; SM minimal medium; subpopulation (auxotrophy): HLU
Method in brief: as §1

[10] = test system: Saccharomyces cerevisiae BY4741 SeMeCo community; assay: z-score of subpopulation abundance vs DMSO median, subpopulation auxotrophic for HLM; higher = larger share of this subpopulation than in DMSO controls; settings: 10 µM; 24 h; SM minimal medium; subpopulation (auxotrophy): HLM
Method in brief: as §1

[11] = test system: Saccharomyces cerevisiae BY4741 SeMeCo community; assay: z-score of subpopulation abundance vs DMSO median, subpopulation auxotrophic for LUM; higher = larger share of this subpopulation than in DMSO controls; settings: 10 µM; 24 h; SM minimal medium; subpopulation (auxotrophy): LUM
Method in brief: as §1

[12] = test system: Saccharomyces cerevisiae BY4741 SeMeCo community; assay: z-score of subpopulation abundance vs DMSO median, subpopulation auxotrophic for HLUM; higher = larger share of this subpopulation than in DMSO controls; settings: 10 µM; 24 h; SM minimal medium; subpopulation (auxotrophy): HLUM
Method in brief: as §1

[13] = test system: Saccharomyces cerevisiae BY4741 SeMeCo community; assay: mean cell size (pixel area) (pixels); higher = larger cells; settings: 10 µM; 24 h; SM minimal medium
Method in brief: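 A four-plasmid fluorescent Saccharomyces cerevisiae BY4741 community was tested; each plasmid complements one auxotrophy and carries a fluorescent marker. An overnight preculture at OD600 = 1.0 was diluted to OD600 = 0.3, and 70 µl was added to 384-well plates acoustically predosed with drug (final 10 µM) in SM medium for 24 h. Cells were fixed with paraformaldehyde and imaged by automated confocal microscopy, with analysis in Harmony. Mean cell pixel area per well is averaged over 3 replicates. Same SeMeCo high-content imaging drug screen: Selleck FDA-approved drugs at 10 µM, 24 h in SM medium, 384-well plates, 3 replicates.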

[14] = test system: Saccharomyces cerevisiae BY4741 SeMeCo community; assay: z-score of subpopulation abundance vs DMSO median, subpopulation auxotrophic for HU; higher = larger share of this subpopulation than in DMSO controls; settings: 10 µM; 24 h; SM minimal medium; subpopulation (auxotrophy): HU
Method in brief: as §1

[15] = test system: Saccharomyces cerevisiae BY4741 SeMeCo community; assay: z-score of subpopulation abundance vs DMSO median, subpopulation auxotrophic for UM; higher = larger share of this subpopulation than in DMSO controls; settings: 10 µM; 24 h; SM minimal medium; subpopulation (auxotrophy): UM
Method in brief: as §1

[16] = test system: Saccharomyces cerevisiae BY4741 SeMeCo community; assay: z-score of subpopulation abundance vs DMSO median, subpopulation auxotrophic for HUM; higher = larger share of this subpopulation than in DMSO controls; settings: 10 µM; 24 h; SM minimal medium; subpopulation (auxotrophy): HUM
Method in brief: as §1

[17] = test system: Saccharomyces cerevisiae BY4741 SeMeCo community; assay: z-score of subpopulation abundance vs DMSO median, subpopulation auxotrophic for HL; higher = larger share of this subpopulation than in DMSO controls; settings: 10 µM; 24 h; SM minimal medium; subpopulation (auxotrophy): HL
Method in brief: as §1

Compound | z-score of prototroph abundance [1] | z-score of subpopulation abundance [2] | z-score of subpopulation abundance [3] | z-score of subpopulation abundance [4] | z-score of subpopulation abundance [5] | z-score of subpopulation abundance [6] | z-score of subpopulation abundance [7] | z-score of subpopulation abundance [8] | z-score of subpopulation abundance [9] | z-score of subpopulation abundance [10] | z-score of subpopulation abundance [11] | z-score of subpopulation abundance [12] | mean cell size [13] | z-score of subpopulation abundance [14] | z-score of subpopulation abundance [15] | z-score of subpopulation abundance [16] | z-score of subpopulation abundance [17]
O=C1CN(/N=C/c2ccc(-c3ccc([N+](=O)[O-])cc3)o2)C(=O)N1 [Dantrolene sodium] | 2.09 | 0.97 | 2.03 | -3.65 | 0.84 | -2.49 | 1.59 | 0.62 | -0.91 | 1.18 | -0.73 | 0.72 | – | – | – | – | –
Cc1ccc(Nc2c(F)cccc2Cl)c(CC(=O)O)c1 [Lumiracoxib] | 1.08 | 0.63 | -1.37 | – | -0.79 | -1.15 | 0.14 | – | -0.53 | – | – | -0.5 | 12.9 ± 0.21 | -1.07 | -0.4 | -1.5 | –
CCN(CC)CCOc1ccc2c(c1)C(=O)c1cc(OCCN(CC)CC)ccc1-2 [Tilorone dihydrochloride] | 0.72 | -1.12 | -0.72 | 0.24 | 0.18 | -0.27 | -0.86 | – | -0.23 | – | -0.39 | -0.11 | 12.3 ± 0.13 | 0.05 | -0.31 | -0.66 | -0.65
O=C1NC(=O)C(c2ccccc2)(c2ccccc2)N1 [Phenytoin] | -0.03 | 0.07 | -0.25 | 0.51 | -0.22 | 0.23 | 0.5 | -0.81 | -0.45 | – | 0.38 | – | 12.39 ± 0.12 | -0.49 | 0.49 | 0.18 | -0.93
